Read-outs that look alike come from different tables or passages of the source. Screen size: about 13,000 compounds; about 3,200 (25%) showed an effect of 50% or more. The list shows a part of the results.
Tested on: P. falciparum stage V gametocytes
Design: BacTiter-Glo ATP luminescence viability of purified stage V gametocytes in 384-well plates, per cent inhibition versus DMSO
Details: 48 h, 5 µM, inhibitor

| Structure (SMILES) | % Inhibition [%] | % Inhibition (% Inhibition) [%] |
| --- | --- | --- |
| CCCCc1cc(NC2CCN(C)CC2)nc(Nc2ccccc2)n1 [TCMDC-133994] | 6.593 | – |
| O=C(NC1CCN(CCc2c[nH]c3ccc(F)cc23)CC1)c1ncc(-c2ccccc2)[nH]1 [TCMDC-131972] | 5.191 | – |
| Cc1cccc2[nH]c(-c3ccc(-c4ccc(NC(=O)NCc5ccc(F)cc5)cc4)cc3)nc12 [TCMDC-133302] | 17.3 | – |
| Nc1nc2c(ncn2OC[C@H]2COP(=O)(O)CO2)c(=O)[nH]1 [TCMDC-131638] | 1.746 | – |
| CC(=O)c1cccc(NC(=O)NC2CCN(c3ccnc(Nc4ccc(F)cc4)n3)C2)c1 (stereo not drawn) [TCMDC-133594] | -13.54 | – |
| CN(c1cc(NC(=O)c2cccs2)ccn1)C1CCN(Cc2cccc(C#N)c2)CC1 [TCMDC-134970] | 39.85 | – |
| COc1ccc(C(=O)CCC(=O)N(Cc2ccc(-c3ccc(CNCCc4ccc(S(C)(=O)=O)cc4)cn3)cc2)C2CC3CCC2C3)cc1F (stereo not shown) [TCMDC-141515] | -37.66 | – |
| Cc1cc(-c2ccc(O)c(CNC3CCCCC3)c2)cnc1N [TCMDC-138129] | -11.73 | – |
| CC1=C(C(=O)Nc2ccccc2)C(c2ccc([N+](=O)[O-])cc2)n2ncc(C(=O)Nc3ccccc3)c2N1 (stereo not shown) [TCMDC-125283] | 50.23 | – |
| c1cc(C2=N[C@H]3CCCC[C@@H]3N2)ccc1OCCCOc1ccc(C2=N[C@@H]3CCCC[C@H]3N2)cc1 [TCMDC-137803] | 109.5 | – |
| CCCCN1C(=O)C(c2ccccc2)(c2ccccc2)N=C1N [TCMDC-142007] | 12.88 | – |
| CC(=O)N(C)c1ccc(C(=O)Nc2cccc(-c3cccc(-c4nc5ccc(C(F)(F)F)cc5[nH]4)c3)c2)cc1 [TCMDC-136849] | -19.52 | – |
| CCN1CCN(CC(O)CNC(=O)Nc2ccc(Cl)cc2)CC1 (stereo not shown) [TCMDC-134634] | 26.07 | – |
| CCc1cn2c3c(cc(C(=O)N[C@@H](Cc4ccccc4)[C@H](O)CNC4CCCCC4)cc13)N(C)S(=O)(=O)C2 [TCMDC-135389] | 12.74 | – |
| NC1=NC(c2ccccc2)(c2cccc(O)c2)C(=O)N1CCCc1ccccc1 (stereo not shown) [TCMDC-132351] | – | -3.76 |
| CC1CCN(CC[C@H]2CCCN2S(=O)(=O)c2cccc(NC(=O)Nc3ccc(C(F)(F)F)cc3)c2)CC1 [TCMDC-141021] | -52.23 | – |
| COc1cccc(Cc2cnc3nc(N)nc(N)c3c2C)c1 [TCMDC-138060] | -3.76 | – |
| CCCC(=O)NC(c1cccs1)c1cc(Cl)c2cccnc2c1O (stereo not shown) [TCMDC-123634] | 68.96 | – |
| O=C(NCc1ccc(F)cc1)Nc1cccc(-c2ccc(-c3nc4ccccc4[nH]3)cc2)c1 [TCMDC-133300] | 7.874 | – |
| Oc1ccc(OCc2ccccn2)cc1 [TCMDC-125881] | 0.9057 | – |
| CCOC(=O)c1ccc(NC(=O)NC2CCN(CCCCCNC(=O)/C=C/c3ccc(Cl)c(Cl)c3)C2)cc1 (stereo not shown) [TCMDC-139526] | 12.95 | – |
| c1ccc2c(CNCCCCCCNCc3c(OCC4CC4)ccc4ccccc34)c(OCC3CC3)ccc2c1 [TCMDC-137839] | 118.2 | – |
| O=C(Nc1ccncc1)c1cn(-c2ccccc2)nc1-c1cccs1 [TCMDC-125605] | -55.62 | – |

| Structure (SMILES) | % Inhibition [%] | % Inhibition (% Inhibition) [%] |
| --- | --- | --- |
| COC(=O)Cn1c(C2CCN(CC3CCN(C(=O)/C=C/c4ccc(Cl)c(Cl)c4)CC3)CC2)nc2ccccc21 [TCMDC-140298] | 2.762 | – |
| Cc1noc(-c2cccs2)c1C(=O)NCCc1cccc(Cl)c1 [TCMDC-124801] | 0.8455 | – |
| O=C(/C=C/c1ccc(Cl)c(Cl)c1)NCCCCCCN1CCN(C(=O)Nc2ccc(C(F)(F)F)cc2)CC1 [TCMDC-135824] | -51.85 | – |
| Cc1ccc(Cn2cnc3cc(C(=O)Nc4ccc(-c5cccc(CN(C)C)c5)cc4)ccc3c2=O)o1 [TCMDC-132366] | 91.1 | – |
| Clc1ccc(-c2cnc3ccc(NCc4ccncc4)nn23)cc1 [TCMDC-136682] | 21.16 | – |
| Cc1cccc2[nH]c(-c3cccc(-c4cccc(NC(=O)c5cnc[nH]5)c4)c3)nc12 [TCMDC-136936] | -12.17 | – |
| COc1ccccc1-c1ccc2nnc(SCC(=O)Nc3ccc4c(c3)OCCO4)n2n1 [TCMDC-124319] | 10.92 | – |
| Cc1ccc(CNC(=O)c2cc3c(=O)n4cccc(C)c4nc3n(CCN3CCOCC3)c2=N)cc1 [TCMDC-125405] | 11.13 | – |
| COc1cccc(CNC[C@@H](O)[C@H](Cc2ccccc2)NC(=O)c2cc3c4c(c2)c(C(C)C)cn4CCS(=O)(=O)N3C)c1 [TCMDC-135536] | 25 | – |
| COc1cc2c(cc1C(F)(F)F)N(C(=O)Nc1cc(OC(F)(F)F)cc(-c3cccnc3)c1)CC2 [TCMDC-139046] | -1.066 | – |
| CCc1ccc(NC(=O)N(CCCn2ccnc2)Cc2csc(-c3ccc(CNCc4ccccc4)cc3)n2)cc1 [TCMDC-141797] | 5.722 | – |
| Cc1cc(NC(=O)Nc2cccc(N(C)C)c2)c2ccccc2n1 [TCMDC-138955] | -40.58 | – |
| CC(C)(C)OC(=O)NCc1ccc(Nc2nnc(-c3ccc(OCC(=O)NCc4ccc(C(C)(C)C)cc4)c([N+](=O)[O-])c3)o2)cc1 [TCMDC-134991] | 114.3 | – |
| CCN(CC)C(=O)c1cccc(C=Cc2ccc(-c3c(C)[nH]c(C)c(Cl)c3=O)cc2)c1 [TCMDC-135819] | 53.1 | – |
| N#Cc1ccc(N2C[C@@H](OCc3ccccc3)C[C@H]2C(=O)NCCC(c2ccccc2)c2ccccc2)c2ccccc12 [TCMDC-135421] | 62.52 | – |
| C[C@@H]([C@@H](CCCc1ccc(Cl)cc1)C(=O)N[C@H](C(=O)Nc1cccnc1)C(C)(C)C)N(O)C=O [TCMDC-138383] | -4.065 | – |
| Oc1ccc2[nH]c(-c3cccc(F)c3)nc2c1CN1CCC(N2CCCC2)CC1 [TCMDC-136357] | -60.35 | – |
| Cc1noc(C)c1-c1cccc(CNCc2cccc(-c3csc(-c4nc5ccccc5[nH]4)c3)c2)c1 [TCMDC-133047] | -19.47 | – |
| Oc1ccc(CNCC2CCN(CC3CCCCC3)CC2)cc1 [TCMDC-141676] | -27.61 | – |
| CN1CCN(c2ccnc3ccc(NC(=O)c4ccc(Cl)c(Cl)c4)cc23)CC1 [TCMDC-139350] | 4.304 | – |
| C[C@H](Cc1ccc(C[C@@H](C)NCC(O)c2cc(Cl)c(N)c(Cl)c2)cc1)NCC(O)c1cc(Cl)c(N)c(Cl)c1 (stereo partly shown) [TCMDC-131548] | 39.43 | – |
| Oc1ccc(CCCNc2nc(NCc3ccccc3-c3ccccc3)nc(NC3CCNCC3)n2)cc1 [TCMDC-133389] | 58.76 | – |
| O=C(Nc1cccc(-c2ccc(-c3nc4ccccc4[nH]3)cc2)c1)Nc1ccc(F)c(F)c1F [TCMDC-133230] | -14.97 | – |
